In article PMC7826789 (International Journal of Molecular Sciences, 2021):

Assays:
Conditions in all cases: Compound Concentration (nM):1000
EIF2AK1 = test system: EIF2AK1
EPHA1 = test system: EPHA1
EPHA2 = test system: EPHA2
EPHA3 = test system: EPHA3
EPHA4 = test system: EPHA4
EPHA5 = test system: EPHA5
EPHA6 = test system: EPHA6
EPHA7 = test system: EPHA7
EPHA8 = test system: EPHA8
EPHB1 = test system: EPHB1
EPHB2 = test system: EPHB2
EPHB3 = test system: EPHB3
EPHB4 = test system: EPHB4
EPHB6 = test system: EPHB6
ERBB2 = test system: ERBB2
ERBB3 = test system: ERBB3
ERBB4 = test system: ERBB4
ERK1 = test system: T1, ERK1
T1 construct: gene MAPK3

ERK2 = test system: T2, ERK2
T2 construct: gene MAPK1

ERK3 = test system: T3, ERK3
T3 construct: gene MAPK6
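Also: KINOMEscan scanMAX binding as percent activity remaining versus control; lower means stronger binding.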

SMILES	Percent Control (EIF2AK1) [%]	Percent Control (EPHA1) [%]	Percent Control (EPHA2) [%]	Percent Control (EPHA3) [%]	Percent Control (EPHA4) [%]	Percent Control (EPHA5) [%]	Percent Control (EPHA6) [%]	Percent Control (EPHA7) [%]	Percent Control (EPHA8) [%]	Percent Control (EPHB1) [%]	Percent Control (EPHB2) [%]	Percent Control (EPHB3) [%]	Percent Control (EPHB4) [%]	Percent Control (EPHB6) [%]	Percent Control (ERBB2) [%]	Percent Control (ERBB3) [%]	Percent Control (ERBB4) [%]	Percent Control (ERK1) [%]	Percent Control (ERK2) [%]	Percent Control (ERK3) [%]
COc1ccc2cc(-c3c(-c4ccncc4)nc(-c4ccc(S(C)(=O)=O)cc4C)n3C)ccc2c1 [SB-633825]	91	89	76	90	66	99	63	48	69	64	91	80	73	74	12	84	22	91	95	42
COc1cccc(-n2ncc3c(N/N=C/c4ccncc4)ncnc32)c1 [GW784752X]	100	87	100	100	98	100	100	100	100	100	100	100	100	100	68	4.9	83	100	100	41
COc1cc2ncnc(Nc3ccc4c(cnn4Cc4ccccc4)c3)c2cc1OC.Cl [GW282449A]	100	100	100	100	100	100	100	100	100	100	100	100	100	12	0	0	0	100	100	100
CN1CCN(C(=O)c2ccc(NC(=O)Nc3ccc(N(C)c4ccnc(Nc5ccc(CS(C)(=O)=O)cc5)n4)cc3)cc2)CC1.Cl [GW830263A]	100	56	85	79	85	99	76	92	89	87	76	100	85	4.3	100	85	77	100	100	100
CCn1c(-c2nonc2N)nc2c(C#CC(C)(C)O)nc(OCCNC)cc21.Cl [GSK949675]	100	100	100	100	100	98	100	100	100	100	94	100	100	90	57	79	100	93	90	100
COC(=O)Nc1nc2ccc(Oc3ccc(NC(=O)Nc4cc(C(F)(F)F)ccc4F)cc3)cc2s1.Cl [GW693917A]	100	19	14	9.9	12	52	11	16	0.5	31	34	81	59	9.4	100	45	100	100	100	66
CC1=C(C(=O)Nc2ccc3[nH]ncc3c2)C(c2ccc3ccccc3c2)CC(=O)N1 (centres unmarked) [GSK270822A]	87	93	88	85	82	100	90	98	99	99	86	89	84	86	83	100	100	66	79	100
CN(C)CCNC(=O)Nc1ccc(N(C)c2ccnc(Nc3ccc(CS(C)(=O)=O)cc3)n2)cc1.Cl [GW830900A]	88	76	89	85	100	90	100	81	78	78	100	100	100	28	100	93	81	100	85	94
Cl.c1ccc(Cc2nc3ccc(Nc4ncnc5ccccc45)cc3[nH]2)cc1 [GR269666A]	100	100	100	100	100	100	100	100	100	100	100	100	100	81	0	20	1.8	100	100	100
COc1cc(N2CCN(C(C)C)CC2)ccc1Nc1nc(Nc2ccc(F)cc2C(=O)NC[C@@H](O)CO)c2cc[nH]c2n1 [GSK1392956A]	100	91	94	70	100	100	72	100	100	100	100	69	81	93	85	50	73	100	99	66
